Test systems include HCT-15 colon; HT29 colon; SNB-75 CNS; SNB-19 CNS; U251 CNS; PC-3 prostate; SK-MEL-5 melanoma; UACC-62 melanoma; LOX IMVI melanoma; SK-MEL-28 melanoma; SK-MEL-2 melanoma; EKVX NSCLC; SN12C renal; UO-31 renal; TK-10 renal; ACHN renal; CAKI-1 renal; A498 renal; CCRF-CEM leukemia; MOLT-4 leukemia.
What all share (assay): NCI-60 one-dose screen, 48 h (100 = growth as untreated, 0 = no growth, -100 = all killed)
Common to all, as to conditions: 10 µM unless noted

Growth data for seven compounds are collected here from PubChem BioAssay (NCI).

Compounds without any hit were thinned out: in the full panel of roughly 83,000, 20% have a hit.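 Note: values are percent growth. 100 is the growth of untreated cells, values between 100 and 0 indicate rising inhibition; between -100 and 0 indicates cell death.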 Values without a mark were called inactive. Calls of active or inactive are those of the source. The calls were made as follows: active = growth percent below 10; inactive = the rest.

Regarding `COc1cc(NC(=O)c2cncnc2Nc2ccc3c(ccn3Cc3cccc(F)c3)c2)cc(OC)c1`, the growth was 33.7% in the test on HCT-15 colon; 20% in the test on HT29 colon; 8.48% (active) in the test on SNB-75 CNS; 74.7% in the test with SNB-19 CNS; 41.1% with U251 CNS; 43.5% in the test with PC-3 prostate. Besides, the growth with SK-MEL-5 melanoma is 59.7%; with UACC-62 melanoma, 55%; in the test with LOX IMVI melanoma, 40.3%; in the test with SK-MEL-28 melanoma, 59.6%; in the test with SK-MEL-2 melanoma, 66.7%; in the test with EKVX NSCLC, 85.3%. Further, the growth in the test on SN12C renal was 67.4%; in the test on UO-31 renal, 37.9%; with TK-10 renal it was 76.8%; in the test with ACHN renal, 54%; in the test with CAKI-1 renal, 34.8%; in the test on A498 renal, 24.3%. The figures for the growth in the test with CCRF-CEM leukemia and in the test with MOLT-4 leukemia were 26.4% and 19.8%, respectively.
On to `CCN1CCN(c2nc(NNC(=O)c3ccc(OC)cc3)nc(N3CCN(C(c4ccccc4)c4ccccc4)CC3)n2)CC1`, for which the growth with HCT-15 colon is 22.2%; with HT29 colon, 15.6%; with SNB-75 CNS, 45.9%; with SNB-19 CNS, 78.3%; in the test on U251 CNS, 39.5%; in the test on PC-3 prostate, 30.2%. Besides, the growth with SK-MEL-5 melanoma is -74.4% (active); in the test with UACC-62 melanoma, 68.3%; in the test on LOX IMVI melanoma, 1.43% (active); with SK-MEL-28 melanoma, 64.1%; with SK-MEL-2 melanoma it was 78%; in the test with EKVX NSCLC it was 82.6%. Further, the growth in the test on SN12C renal is 45.7%; in the test with UO-31 renal, 61.2%; in the test with TK-10 renal it was 49.5%; with ACHN renal it was 34%; with CAKI-1 renal, 24%; in the test on A498 renal, 60.1%. Moreover, the growth is 43.8% with CCRF-CEM leukemia and 16.3% in the test with MOLT-4 leukemia.
As to `COc1ccc(Cn2cc3c(c2)-c2oncc2CC3)cc1`, the growth in the test on HCT-15 colon is 54.8%; in the test with HT29 colon it was 9.48% (active); in the test with SNB-75 CNS, 50.6%; with SNB-19 CNS, 71.8%; in the test with U251 CNS, 42.8%; in the test on PC-3 prostate it was 82.3%. In addition, the growth is 49.7% in the test with SK-MEL-5 melanoma; 38.6% with UACC-62 melanoma; 59% in the test with LOX IMVI melanoma; 69.9% in the test with SK-MEL-28 melanoma; 68% in the test on SK-MEL-2 melanoma; 66.3% in the test on EKVX NSCLC. Besides, the growth in the test with SN12C renal is 77.8%; in the test on UO-31 renal, 68.2%; with TK-10 renal, 101%; with ACHN renal it was 99.2%; in the test with CAKI-1 renal, 64%; in the test on A498 renal, 57.7%. Further, the growth with CCRF-CEM leukemia was 35.2%; with MOLT-4 leukemia it was 58%.
In the case of `O=C(CN1C(=O)c2ccccc2S1(=O)=O)Nc1nc(-c2cc3ccccc3oc2=O)cs1`, the growth was 108% with HCT-15 colon; 103% in the test with HT29 colon; 97.3% in the test with SNB-75 CNS; 101% in the test with SNB-19 CNS; 99.2% in the test on U251 CNS; 97.7% with PC-3 prostate. Besides, the growth is 99.1% with SK-MEL-5 melanoma; 97.8% with UACC-62 melanoma; 99.5% with LOX IMVI melanoma; 107% in the test with SK-MEL-28 melanoma; 107% in the test on SK-MEL-2 melanoma; 102% in the test on EKVX NSCLC. The growth in the test on SN12C renal is 97.2%; in the test with UO-31 renal, 91%; in the test on TK-10 renal, 137%; in the test on ACHN renal it was 103%; in the test with CAKI-1 renal it was 100%; with A498 renal, 98%. Also, the figures for the growth with CCRF-CEM leukemia and with MOLT-4 leukemia were 104% and 110%, respectively.
With `N#Cc1c(-c2ccc(F)cc2)cc(-c2cccc(Cl)c2)[nH]c1=O`, the growth with HCT-15 colon was 58.1%; in the test on HT29 colon, 110%; with SNB-75 CNS, -25.5% (active); in the test on SNB-19 CNS, 42.7%; in the test with U251 CNS it was 39.5%; with PC-3 prostate, 72.7%. In addition, the growth in the test with SK-MEL-5 melanoma is 70.1%; with UACC-62 melanoma it was 40.9%; with LOX IMVI melanoma, 63.6%; in the test on SK-MEL-28 melanoma, 83.9%; with SK-MEL-2 melanoma it was 78.6%; in the test on EKVX NSCLC, 66.9%. Besides, the growth was 60.3% in the test on SN12C renal; 54.3% with UO-31 renal; 54.3% in the test on TK-10 renal; 49.4% with ACHN renal; 52.1% with CAKI-1 renal; 80.4% with A498 renal. The values for the growth with CCRF-CEM leukemia and in the test with MOLT-4 leukemia were 71.9% and 88.3%, respectively.
As for `CC(Cc1cccc2ccccc12)C(N)=O` (stereo not given), the growth in the test with HCT-15 colon was 101%; in the test with HT29 colon, 101%; in the test on SNB-75 CNS, 98.6%; in the test with SNB-19 CNS it was 104%; in the test on U251 CNS, 105%; in the test on PC-3 prostate it was 93.8%. Moreover, the growth is 101% in the test with SK-MEL-5 melanoma; 98.8% in the test with UACC-62 melanoma; 101% with LOX IMVI melanoma; 108% in the test with SK-MEL-28 melanoma; 105% in the test on SK-MEL-2 melanoma; 104% in the test on EKVX NSCLC. Further, the growth was 97.2% in the test on SN12C renal; 87.3% in the test with UO-31 renal; 98.7% with TK-10 renal; 103% in the test with ACHN renal; 93.8% with CAKI-1 renal; 100% in the test on A498 renal. In addition, the growth in the test on CCRF-CEM leukemia was 97.1%; in the test with MOLT-4 leukemia, 99.8%.
Consider `O=c1c(Cc2ccc(F)cc2)cc(-c2ccccc2)nn1C/C(=N/O)c1ccccc1`, for which the growth in the test with HCT-15 colon is 44.5%; in the test on HT29 colon, 20.3%; in the test on SNB-75 CNS it was 57.8%; in the test on SNB-19 CNS it was 58.3%; in the test with U251 CNS, 34.5%; in the test with PC-3 prostate it was 25.9%. In addition, the growth is 36.6% in the test with SK-MEL-5 melanoma; 33.6% with UACC-62 melanoma; 53.1% with LOX IMVI melanoma; 62% in the test on SK-MEL-28 melanoma; 36.8% with SK-MEL-2 melanoma; 29.1% in the test with EKVX NSCLC. Moreover, the growth with SN12C renal is 17.2%; in the test with UO-31 renal, 30.9%; in the test with TK-10 renal, 63.5%; in the test on ACHN renal, 40.3%; in the test on CAKI-1 renal, 47%; in the test on A498 renal it was 9.7% (active). Moreover, the growth with CCRF-CEM leukemia was 34.6%; in the test with MOLT-4 leukemia, 16.1%.
